Assay outcomes: PubChem BioAssay, The Scripps Research Institute Molecular Screening Center
Shown are actives, neighbours in structure and some others; about 1.8% of the full set was active somewhere.
Fam108B inh – mouse Fam108B serine hydrolase inhibitors, primary screen, counter-screen for RBBP9 inhibitor project, biochemical, fluorescence polarization. recombinant Fam108B, FP-Rh probe fluorescence polarization. inhibition, % at 9.51 µM. actives 0.33% (n = 300,000). AID 1947, 2009;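 active means inhibition above the screen mean inhibition plus 3 SD, computed separately per campaign, cut at about 18% in these data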;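 further: inhibitors lower polarization as less probe binds the enzyme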
PME-1 inh – PME-1 inhibitors via competitive probe labeling, primary screen, biochemical, fluorescence polarization, FP-Rh probe, HTS | Protein phosphatase methylesterase 1 (Homo sapiens), Q9Y570 | recombinant PME-1 | inhibition, % at 5.9 µM | actives 0.53% (n = 320,000) | AID 2130, 2009;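 active means inhibition above the campaign mean of all compounds plus 3 SD, cut at about 26% in these data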;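 further: competitive labeling of PME-1 active site by serine hydrolase directed probe; 0% = PME-1 with DMSO and 100% = wells lacking PME-1 enzyme; inhibitors block probe labeling so polarization falls and inhibition rises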
Target sequence (Q9Y570 whole entry, looked up): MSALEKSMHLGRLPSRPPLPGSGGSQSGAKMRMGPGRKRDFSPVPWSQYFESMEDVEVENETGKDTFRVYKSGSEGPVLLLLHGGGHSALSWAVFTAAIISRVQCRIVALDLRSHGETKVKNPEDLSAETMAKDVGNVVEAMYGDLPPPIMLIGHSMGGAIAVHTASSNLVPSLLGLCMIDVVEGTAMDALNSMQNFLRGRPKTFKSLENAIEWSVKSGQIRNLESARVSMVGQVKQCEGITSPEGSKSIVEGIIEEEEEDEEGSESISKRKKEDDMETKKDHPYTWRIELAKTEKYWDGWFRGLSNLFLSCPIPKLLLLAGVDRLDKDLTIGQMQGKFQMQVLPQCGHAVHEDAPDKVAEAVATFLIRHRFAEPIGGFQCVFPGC
PAD4 inh – human PAD4 inhibitors, primary screen, biochemical, fluorescence polarization, 1536-well format; Protein-arginine deiminase type-4 (Homo sapiens), Q9UM07; recombinant PAD4, RCA probe fluorescence polarization; inhibition, % at 6.36 µM; actives 0.41% (n = 330,000); AID 485272, 2010;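 active means percent inhibition above a cutoff equal to the mean of all tested compounds plus 3 SD, cut at about 15% in these data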;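 further: 0% = PAD4 with RCA probe and DMSO and 100% = probe without PAD4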
LYPLA2 counter – LYPLA2 inhibitors, primary screen, counter-screen for PME1 inhibitor project, biochemical, fluorescence polarization, FP-Rh probe ABPP; Acyl-protein thioesterase 2 (Homo sapiens), O95372; recombinant LYPLA2; inhibition, % at 5.9 µM; actives 0.38% (n = 320,000); AID 2177, 2009;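 active means inhibition above the screen-wide mean plus 3 SD, limit set per campaign, cut at about 26% in these data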;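 further: 0% = LYPLA2 with DMSO and 100% = wells lacking LYPLA2 enzyme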
LYPLA1 counter – LYPLA1 inhibitors, primary screen, counter-screen for PME1 inhibitor project, biochemical, fluorescence polarization, FP-Rh probe ABPP | Acyl-protein thioesterase 1 (Homo sapiens), O75608 | recombinant LYPLA1 | inhibition, % at 5.9 µM | actives 0.16% (n = 320,000);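 active means inhibition above the mean of all tested compounds plus 3 SD, set per campaign, cut at about 14% in these data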;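 further: inhibitors block serine hydrolase probe labeling of LYPLA1 so polarization falls; 0% = enzyme with DMSO and 100% = wells lacking LYPLA1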
GSTO1 counter – inhibitors of recombinant GSTO1, primary screen, counter-screen for RBBP9 inhibitor project, biochemical, fluorescence polarization; activity-based probe fluorescence polarization; inhibition, % at 5.96 µM; actives 1.1% (n = 300,000); Glutathione S-transferase omega-1 (Homo sapiens), P78417;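 active means inhibition above the campaign mean inhibition plus 3 SD, cut at about 35% in these data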;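 further: 0% = GSTO1-1 with DMSO and 100% = wells lacking GSTO1-1 enzyme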
Target sequence (P78417 whole entry, looked up): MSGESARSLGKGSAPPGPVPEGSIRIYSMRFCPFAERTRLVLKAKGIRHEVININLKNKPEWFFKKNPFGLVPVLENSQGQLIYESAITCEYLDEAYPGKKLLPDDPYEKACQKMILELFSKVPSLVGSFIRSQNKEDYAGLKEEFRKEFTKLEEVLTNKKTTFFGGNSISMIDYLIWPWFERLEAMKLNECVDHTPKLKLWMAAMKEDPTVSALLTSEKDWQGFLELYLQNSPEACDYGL
LYPLA2 conf – LYPLA2 inhibitors, retest, confirmation, counter-screen for PME1 inhibitor project, biochemical, fluorescence polarization, FP-Rh probe ABPP. recombinant LYPLA2. inhibition, % at 5.9 µM. AID 2232, 2010. actives 72% (n = 1,100). shares compounds with LYPLA2 counter;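 active means mean inhibition across replicates above the hit cutoff set in the primary screen, cut at about 26% in these data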;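 further: blocked labeling of the enzyme by serine hydrolase FP-Rh probe lowers polarization; 0% = enzyme with DMSO and 100% = wells lacking LYPLA2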
LYPLA2 ABPP – LYPLA2 inhibitors in proteome, late-stage follow-up, gel-based competitive ABPP, fluorescence, assay provider. rhLYPLA2 in mouse brain proteome, gel ABPP FP-Rh. shares compounds with LYPLA2 counter. actives 30% (n = 150). inhibition, % at 20 µM;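 active means inhibition of LYPLA2 enzyme probe labeling above about 50%, limit read from the data; inactive means inhibition below that limit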;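 further: loss of FP-Rh probe labeling of the LYPLA2 gel band measured as band density; 0% = DMSO only control band and 100% = blank gel background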
* = called active by the depositor; · = not tested or not shown.

SMILES | Fam108B inh | PME-1 inh | PAD4 inh | LYPLA2 counter | LYPLA1 counter | GSTO1 counter | LYPLA2 conf | others
O=C(Nc1cccc([N+](=O)[O-])c1)Nc1cccc([N+](=O)[O-])c1 | -5.3 | -6.6 | -0.2 | -24.6 | -21.2 | -6.5 | ·
CCCCCCC1CCC(C(=O)Nn2c(C)nc3ccccc3c2=O)CC1 (stereo unspecified) | -3.9 | -0.1 | 4.5 | 46.0* | 0.8 | 1.6 | 37.0*
Cc1cccc(Oc2cc(NC(=O)Cn3cnc([N+](=O)[O-])n3)cc([N+](=O)[O-])c2)c1 | -3.8 | 5.2 | -0.5 | 41.6* | -13.8 | -16.0 | 24.2
COCC(=O)N/N=C\c1ccccc1OC/C=C/c1ccccc1 | 1.5 | 0.7 | -0.7 | 49.6* | 1.7 | 7.2 | 42.4*
CCOC(=O)N1CCN(C(=O)c2ccc(Cn3c(=S)[nH]c4cc(C(=O)OC)ccc4c3=O)cc2)CC1 | -2.3 | -4.8 | -1.6 | 28.8* | 3.4 | 4.0 | 18.6
COc1ccc2[nH]c3c(c2c1)CCN1C(=O)C(CC(=O)NCCCn2ccnc2)C[C@H](C(=O)N2CCCCC2)[C@@]31CCc1ccccc1 (stereo partly specified) | · | · | -3.7 | · | · | · | ·
CCOC(=O)c1ccc(NC(=S)N2CCCC2c2ccc(OC)c(OC)c2)cc1 (stereo unspecified) | -5.1 | 2.6 | -0.7 | 30.3* | 0.3 | 4.4 | 25.3
CCCOc1ccc(C(=O)NNC(=S)NC(=O)c2ccccc2[N+](=O)[O-])cc1 | -4.8 | -4.9 | -0.2 | 26.9* | -1.1 | 15.3 | 29.0*
O=C1CC(c2ccc(OCCCCCOc3ccc(C4CC(=O)NC4=O)cc3)cc2)C(=O)N1 (stereo unspecified) | -1.6 | -4.3 | -3.5 | 39.9* | 4.2 | -2.4 | 52.7* | LYPLA2 ABPP=32.0
COc1ccc(-n2ncc3c2CC(C)(C)CC3NC(=O)c2c(C)cc(=O)oc2C)cc1 (stereo unspecified) | 11.6 | 1.9 | -1.6 | -6.7 | -3.5 | -1.0 | ·
Cc1ccc(Nc2c([N+](=O)[O-])cc(C(=O)N3CC(=O)Nc4ccccc43)cc2[N+](=O)[O-])c(C)c1 | 7.3 | 14.5 | 2.8 | 26.7* | 0.3 | 23.0 | 27.7*
CC(Sc1nnnn1C)C(=O)NC1CCCC1 (stereo unspecified) | · | · | 1.0 | · | · | · | ·
c1ccc(-c2ccc(C(c3ccccc3)n3ccnc3)cc2)cc1 (stereo unspecified) | 2.3 | -5.0 | -3.6 | 27.4* | -3.9 | 2.9 | 23.1
COC(=O)N/N=C/c1cn(Cc2ccccc2F)c2ccccc12 | 0.3 | 7.9 | 1.5 | 6.3 | 0.2 | 7.9 | ·
CN1c2ccccc2C(C)(C)C12CC(c1ccc(Cl)c(S(=O)(=O)N3CCCC3)c1)=NO2 (stereo unspecified) | -2.9 | 5.3 | -2.3 | -0.8 | 1.1 | 4.7 | ·
O=C(Cc1ccc(S(=O)(=O)N2CCOCC2)s1)N1CCN(c2cccc(C(F)(F)F)c2)CC1 | -0.1 | 1.3 | -1.9 | 39.5* | 1.4 | 0.7 | 47.6*
COc1cc2c(cc1OC)CN(C(=O)c1cc(C3CC3)nn1-c1ccccc1)CC2 | · | 0.7 | -9.7 | 2.6 | -2.2 | · | ·
COCc1cc(=O)c2ccccc2o1 | · | · | -3.0 | · | · | · | ·
COc1ccc(NC(=O)CCc2nnc3ccc(N4CCN(c5cccc(OC)c5)CC4)nn23)cc1 | -2.3 | -8.7 | -3.6 | -0.2 | -0.1 | 3.8 | ·
CSc1cccc(CN2CCC(Oc3ccc(C(=O)N4CCCCC4)cc3)CC2)c1 | -1.1 | 4.5 | 7.7 | 31.4* | 3.8 | 2.9 | 9.1
Cc1cc(C)c(C)c(S(=O)(=O)NCCN2CCOCC2)c1C | -4.1 | -2.2 | -2.4 | -0.7 | -4.2 | -2.4 | ·
Cn1ccc2cc(-c3csc(N4CCC(C(N)=O)CC4)n3)ccc21 | · | · | -3.0 | · | · | · | ·
CC(=O)c1ccc(N2CCN(C(=O)CCCn3c(=O)[nH]c4ccsc4c3=O)CC2)cc1 | -2.5 | -4.6 | 3.0 | 51.3* | 8.0 | 0.7 | 56.4* | LYPLA2 ABPP=16.0
O=C(COC(=O)c1cccc(C(F)(F)F)c1)NC(=O)NC1CCCC1 | · | · | 0.3 | · | · | · | ·
CC(=O)Nc1ccc(NS(=O)(=O)c2ccccc2)c2ccccc12 | 1.2 | -3.0 | -5.1 | -0.1 | -0.5 | 3.7 | ·
SMILES | Fam108B inh | PME-1 inh | PAD4 inh | LYPLA2 counter | LYPLA1 counter | GSTO1 counter | LYPLA2 conf | others
CC(C)[C@H](NC(=O)OC(C)(C)C)c1nnc(SCC(=O)Nc2ccc(Br)cc2)o1 | -3.0 | -2.6 | -2.4 | 48.2* | 0.4 | -3.4 | 54.2*
COC(=O)c1ccc(NC(=O)c2ccc3c(c2)C(=O)N(Cc2cccnc2)C3=O)cc1 | -1.8 | -3.5 | -3.1 | 49.5* | 4.7 | -6.7 | 51.0*
Cn1c(=O)c(-c2ccccc2[N+](=O)[O-])c(Cl)c2ccccc21 | -0.2 | -0.5 | 1.5 | 3.4 | 1.8 | -0.8 | ·
CCOC(=O)N1c2ccccc2Sc2ccccc21 | -0.6 | 2.4 | 1.3 | 3.0 | -2.7 | -0.3 | ·
CCn1c(=O)c(C(=O)CN2CCN(Cc3ccc4c(c3)OCO4)CC2)c(N)n(Cc2ccccc2)c1=O | -4.5 | 0.2 | 3.6 | 26.3* | 4.7 | 2.2 | 24.0
O=C(c1ccc(Cn2c(=O)[nH]c3ccccc3c2=O)cc1)N1CCN(c2ccc(F)cc2)CC1 | 0.4 | -4.0 | -0.2 | 42.4* | 11.8 | -3.9 | 34.9*
CC(CCC(C)C)=NNC(=S)Nc1cc(S(=O)(=O)N2CCOCC2)ccc1N1CCOCC1 | · | · | · | · | · | · | · | LYPLA2 ABPP=60.0*
COc1cccc(/C=N/NC(=O)CNC(=O)c2cccnc2)c1O | 4.2 | -2.6 | 1.4 | 2.7 | 0.3 | 4.7 | ·
O=C(CCCN1CCC(O)(c2cccc(C(F)(F)F)c2)CC1)c1ccc(F)cc1 | -2.9 | 0.8 | -2.3 | 71.8* | 0.1 | 4.3 | 68.3*
COc1ccc(N2CCN(C(=O)CN(C)S(=O)(=O)c3ccc4c(c3)c(=O)n(C)c(=O)n4C)CC2)cc1 | 4.5 | 2.9 | -2.9 | 60.9* | 6.4 | 2.3 | 50.6* | LYPLA2 ABPP=14.0
COc1ccc(CCNCc2ccc(OCc3ccccc3)cc2)cc1 | -3.9 | -1.0 | -6.6 | 32.1* | 0.9 | -0.2 | 29.9*
